BL2 CD40 inh – CD40 pathway inhibition in BL2 cells; BL2 NF-kB luciferase reporter, CD40L-induced, 4 h; inhibition, % at 10 µM; 83,000 compounds, 0.94% hits; AID 1053188;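 active = mean inhibition of at least 50% with a set share of replicates also reaching that level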;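 also: 0% = neutral control wells and 100% = IKK inhibitor VII at 50 µM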
* marks the source's active call; other numbers are inactive results; [ ] = another dose, or the depositor's remark. This excerpt belongs to a sample that is enriched for hits.

SMILES | BL2 CD40 inh
COC(=O)C1CC2=CC(=O)CCC2(C)C23OC2CC2(C)C(CCC24CCC(=O)O4)C13 (stereo unspecified) | 1.7[25 µM]
COc1ccc(CC(=O)OCC(=O)NCc2ccco2)cc1 | 5.1
CN1[C@@H]2c3ccc(-c4cccnc4)c(=O)n3C[C@@H]2[C@@H](CO)[C@@H]1C(=O)NCC1CCCCC1 | -1.2[25 µM]
O=C(c1cc(-c2ccc3c(c2)OCO3)on1)N1CCCCC1 | 54.4*
COc1ccccc1S(=O)(=O)N[C@H]1CC[C@H](CCNC(=O)C2CCCC2)O[C@@H]1CO | -3.9
O=C(c1ccccc1)c1cc(-c2ccccc2)on1 | 73.3*
CCC(=O)N1[C@H](CO)[C@H](c2ccc(C#CC3CCCC3)cc2)[C@@H]1CNC(C)C | -1.5
C[C@H](CO)N1C[C@H](C)[C@H](CN(C)S(=O)(=O)c2cccs2)Oc2ccc(NC(=O)CCN3CCOCC3)cc2C1=O | -6.1[25 µM]
O=C(c1cc(-c2ccc3c(c2)OCO3)on1)N1CCN(c2ccccc2)CC1 | -38.4
Cc1noc(C)c1S(=O)(=O)N(C)C[C@@H]1OCc2ccccc2-c2c(n(C)c3ccccc23)C(=O)N([C@H](C)CO)C[C@H]1C | 44.5[25 µM]
Cc1ccccc1S(=O)(=O)N1[C@@H](C#N)[C@H](c2ccc(C#CC3CCCC3)cc2)[C@@H]1CO | -5.2
CCC(=O)N1[C@H](C#N)[C@H](c2ccccc2-c2cccc(C)c2)[C@H]1CO | -4.0[25 µM]
Cc1cccc(OCC(=O)OC(C)C(=O)Nc2ccc(Cl)cn2)c1 (stereo unspecified) | 7.7
COc1ccc(OCC(=O)OCC(=O)NCc2ccco2)cc1 | 8.8
CC(=O)N1[C@@H]2CN(CC(F)(F)F)C[C@H]1C2c1ccccc1 (stereo partly specified) | -0.4
O=C(Cc1cccc2ccccc12)NC1CCCCCC1 | -14.5
COc1ccc(C(=O)N2CCC(N3CCN(c4ccccc4)CC3)CC2)cc1 | 3.2
C[C@@H]1CN([C@H](C)CO)C(=O)Cc2cc(NS(=O)(=O)c3ccc(F)cc3)ccc2O[C@H]1CN(C)Cc1ccc(C(F)(F)F)cc1 | 55.7*
COc1ccc(OCCOCCN2CCOCC2)cc1 | 16.5
CC(=O)Nc1ccc2c(c1)CC(=O)N(C)C[C@H](C)[C@@H](CN(C)C)O2 | 11.9
CCn1c2ccccc2nc2cc3c(cc21)c(Cl)c(=O)c1ccccc13 | 89.7*
O=C1C(Br)=C(c2ccccc2)C(c2ccccc2)=C1c1ccccc1 | 82.0*
Nc1ccc(C(=O)NNC(=O)C2COc3ccccc3O2)cc1[N+](=O)[O-] (stereo unspecified) | 1.9
O=C(N/N=C/c1cccnc1)c1ccc2c(c1)OCO2 | -32.6
CC(C)(C)n1ncc2c(=O)n(CC(=O)OCc3ccccc3)cnc21 | 98.3*
SMILES | BL2 CD40 inh
C[C@@H]1CN(C)C(=O)Cc2cc([N+](=O)[O-])ccc2O[C@@H]1CN(C)C(=O)OC(C)(C)C | -3.4
O=C(COCc1cc(-c2ccc3c(c2)OCO3)on1)N1CCCCC1 | -68.4
CNC[C@H]1Oc2ccc(N)cc2CC(=O)N(C)C[C@H]1C | 17.4
O=C(C1CCCC1)N1CC(=O)N2[C@H](CO)[C@@H](c3ccc(C#CCc4ccccc4)cc3)[C@@H]2C1 | 38.8
CN1c2ccc(-c3cccc(C#N)c3)cc2[C@@H]2[C@@H](CCN2C(=O)C2CC2)[C@@H]1CO | 0.1
CC(C)Cc1ccc(CN2CCCC(NC(=O)CCN3CCCCC3=O)C2)cc1 (stereo unspecified) | 2.9
C/C=C/c1ccc([C@@H]2[C@@H](C#N)N(C(=O)CN3CCOCC3)[C@H]2CO)cc1 | -13.2[25 µM]
COc1ccc2c3c(n(C)c2c1)[C@H](CO)N(C(=O)C1CCC1)CC31CCN(CC2CCCC2)CC1 | 4.0[25 µM]
CC(=O)N(C)C[C@@H]1Oc2ccc(N(C)C)cc2C(=O)N(C)C[C@@H]1C | 0.0
Cc1ccc(-c2nc3ccccc3s2)cc1S(=O)(=O)N1CCOCC1 | -4.0
C/C=C/c1ccc([C@@H]2[C@@H](CNC(=O)c3ccccc3)N(C(C)=O)[C@H]2CO)cc1 | -22.6
CCCN(C)C[C@H]1OCCCC[C@H](C)Oc2ccc(NC(=O)CCCN(C)C)cc2C(=O)N([C@H](C)CO)C[C@@H]1C | -17.0[25 µM]
CN(C)CCCN1c2ccccc2Sc2ccc(Cl)cc21 | -40.2
